Data on 104 compounds can be found in ChEMBL document CHEMBL4513216, “Probing the Open Global Health Chemical Diversity Library for Multistage-Active Starting Points for Next-Generation Antimalarials” (ACS Infect Dis, 2020).

Among all 68,000 compounds or so, about 2,700 (4%) showed an effect of 50% or more. This excerpt belongs to a sample that is enriched for strong results.

In the test the test system is Plasmodium berghei. The experiment in a line: Screen against P. berghei liver stage (PbLuc), transformed with Luciferase, at 2uM. The format is functional, HepG2. Particulars: tested at 2 uM.
Regarding `CNC(=O)N1CCc2cc(C(=O)NCC3CC3)c(NC(C)C)nc2CC1`, the INHIBITION amounted to 11.9%. As for `Nc1nc2nc(C3CCCN(C(=O)c4cnccn4)C3)ccc2s1` (centres undefined), the INHIBITION was 46.98%. Then `CCS(=O)(=O)NC1CCCN(c2ccc(F)cc2C)C1=O` (centres undefined), with -13.11%; and `CN(C)C(C(=O)NCCn1cccc1)c1cccc(F)c1` (centres undefined), with 3.58%. With `COc1c(CNC2CCCc3ccccc32)c(C)nn1C` (centres undefined), the INHIBITION is on record as 11.28%. Consider `Fc1ccc(CN2CCO[C@H]3[C@H](OCc4ccncc4)CC[C@@H]32)cc1`, for which the INHIBITION worked out at 4.54%.

`Cc1nnc2n1CCN(C(=O)c1cnc3c(cnn3C(C)C)c1)C2`: the INHIBITION amounted to 17.48%. `O=C(NCC(=O)N1CCCC1)c1nn(-c2ccccc2F)cc1O`: the INHIBITION is reported as -8.52%. The figure for `CS(=O)(=O)CCC(=O)N(CCc1cccc(F)c1)C1CC1` is 29.22%; for `Cc1ccc(-c2ccc(C3CNCCO3)nc2)cc1` (centres undefined) it is 81.51%; for `O=c1c2cccc(F)c2ncn1CCN1CCOCC1` it is 25.37%. Then `CCOc1ccccc1NC(C)C(=O)N(C)Cc1cccc(F)c1` (centres undefined), with 4.8%; and `O=C(CN1CCCC1CC(=O)c1ccccc1)NCc1ccccn1` (centres undefined), with -47.19%; and `O=C(c1cnnn1-c1ccccc1)N1CCCC(c2ccn[nH]2)C1` (centres undefined), with -44.17%. Then `Cc1cc(N2CCC3(CCC(=O)N(CCCO)C3)CC2)nc(N(C)C)n1`, with 57.75%; and `CCc1oc(C(=O)NC(C)Cc2cnccn2)cc1CN1CCCC1` (centres undefined), with 12.11%.

Consider `Cc1cc(F)ccc1NS(=O)(=O)c1cc2c(c(C(=O)O)c1)OCCO2`, for which the INHIBITION was -1.02%. For `CCC(=O)N1CCCC1c1nccnc1Nc1nc(C)cc(C)n1` (centres undefined), the INHIBITION is recorded as 44.72%. Turning to `CCc1n[nH]c(SCC(=O)N2CCc3[nH]nc(C4CCC4)c3C2)n1`, the INHIBITION is 23.45%.

`CC(NC(=O)NCCn1ccnc1)c1ccc2c(c1)OCCCO2` (centres undefined): the INHIBITION is listed as -16.99%. The figure for `CCc1noc(C(C)N(C)CC(=O)Nc2c(C)cccc2C)n1` (centres undefined) is 32.81%; for `CCN(CC)C(CNC(=O)c1ccc(-n2cncn2)cc1)c1ccsc1` (centres undefined) it is -12.13%. Regarding `COc1ccc(-c2ncc(-c3nccn3CCN(C)C)cn2)cc1`, the INHIBITION is 10.63%. As for `CN1CCc2c(C#N)c(NCCCO)n3cnnc3c2C1`, the INHIBITION was -9.74%. As for `Cc1occc1C(=O)N1CCc2c(CNS(C)(=O)=O)cncc2C1`, the INHIBITION was determined as -15.09%.

For `Cc1cnc(NC2CCc3c(ccc(=O)n3C)C2)nc1` (centres undefined), the INHIBITION worked out at 58.93%. Then `Cn1cc(C(=O)N[C@@H]2CN(Cc3ccoc3)[C@@H]3CCCO[C@@H]32)cn1`, with -6.61%; and `CCCc1nc(C(=O)N[C@H]2COC[C@@H]2N2CCN(C)CC2)cs1`, with -0.83%. Then `Cc1cc2c(N3CCC(N(C)CCc4cnn(C)c4)CC3)ncnc2s1`, with -15.4%.

`Cc1n[nH]c(C)c1CNC(=O)CSCc1ccccc1Cl`: the INHIBITION is 37.77%.

As to `Cc1ccsc1CNC(=O)CC1CN(C(=O)OC(C)(C)C)C1`, the INHIBITION is listed as 55.36%. The figure for `Cc1ncsc1C(=O)NC1CCN(CCC(=O)Nc2ccccc2)CC1` is 1.02%; for `c1cc(-c2cscn2)cc(N2CCC(NCCc3cccs3)CC2)c1` it is -15.42%; for `Cn1ccnc1-c1nc(NC2CCCC2)ncc1-c1cccc(F)c1` it is 14.3%. Then `CCCNC(=O)C(C)Oc1ccccc1` (centres undefined), with 64.08%. Then `CCn1nc(C)c2c1cnn2CCNS(C)(=O)=O`, with 15.46%; and `COc1ccc(CN2CCC[C@@H]3CN(C(=O)c4ccco4)C[C@@H]32)cc1`, with -24.31%. Regarding `O=C(COCC1CC1)N1CCCC(n2cncn2)C1` (centres undefined), the INHIBITION came to 62.46%. `CC(C)c1ncc(CN2C[C@@H](CN3CCC(O)CC3)[C@@H](CO)C2)cn1`: the INHIBITION worked out at -142.15%. On to `Cc1ncccc1CNC(CCO)C1CCCCC1` (centres undefined), for which the INHIBITION is reported as -16.72%. `Cc1cccc(C)c1OCCNC(=O)NC(C)c1nncn1C` (centres undefined): the INHIBITION turned out to be 64.53%. For `CSc1ccc(-c2noc(CN(Cc3ccccc3)C(C)C)n2)cc1`, the INHIBITION is 28.97%. Consider `COc1ccc2cc(NC(=O)CCNc3nc(C)cc(C)n3)cnc2c1`, for which the INHIBITION is -6.83%. Then `CC(C)Cn1cnc2ccc(NC(=O)CCCn3cccn3)cc2c1=O`, with 16.03%; and `CNC(=O)C1(CCCc2ccncc2)CCCN1` (centres undefined), with -0.51%; and `COCCOc1ccc(NC(=O)N2CCOC(C(N)=O)C2)cc1F` (centres undefined), with 29.89%. The figure for `Cn1ncc2c1C(COCC1CC1)CN(C(=O)Cc1ccsc1)C2` (centres undefined) is 22.16%; for `COc1cc2c(nn1)CCN(Cc1noc(-c3ccccc3)n1)C2` it is 0.12%; for `COCCN1C[C@H]2CN(C(=O)NC(C)C)CCN2C1=O` it is 58.6%. Then `O=C(N1CCCC1)C1(Cc2ccc(-c3cccs3)cc2)CCNC1` (centres undefined), with 17.24%; and `CN1C(=O)CCC12CCC(NC(=O)NCc1cccnc1)CC2` (centres undefined), with -14.64%; and `CC(=O)N(C)CC(=O)NCC1(c2cccc(C)c2)CCCC1`, with 54.29%. With `Cc1cc(F)ccc1S(=O)(=O)N1CCN(C)Cc2ccccc21`, the INHIBITION was 26.62%.

Consider `CCN1CCCC1CNCc1cc2cc(OC)ccc2[nH]c1=O` (centres undefined), for which the INHIBITION is 42.49%. The figure for `CNC(=O)[C@@H](C1CCCCC1)N1CCC[C@H]1C(=O)N(C)CCN(C)C` is 27.65%; for `c1ccc(-n2cc(CNCC3CCCN3c3cccnn3)cn2)cc1` (centres undefined) it is -7.13%; for `CN(C)C(=O)Cc1ccccc1NCc1nc(Cc2ccccc2)no1` it is -12.95%. As to `COCC(=O)N1CCCC(c2csc(NC(C)=O)n2)C1` (centres undefined), the INHIBITION is recorded as 15.73%. `CCOCCN1CCN(Cc2cccc(C(=O)N(C)C)c2)CC1`: the INHIBITION is on record as 10.62%. Then `CC(C)=CCS(=O)(=O)Cc1nc(C(C)C)no1`, with 34.69%. For `COCC(=O)N1CCN(S(=O)(=O)c2cccs2)[C@H]2CS(=O)(=O)C[C@H]21`, the INHIBITION worked out at 18.77%. On to `COCCOc1cccc(C(=O)N2CCCC(n3ccnc3C)C2)c1` (centres undefined), for which the INHIBITION turned out to be 27.55%. Then `CC(=O)N[C@H]1CCO[C@@H](c2cccc(NC(=O)Cc3ccccc3)c2)C1`, with 0.93%; and `CC(C)c1ccc(OCCC(=O)N2CCCN(C(N)=O)CC2)cc1`, with 19.71%; and `O=C(NCCOc1ccccc1)NCC(O)c1cccs1` (centres undefined), with -85.29%. The figure for `CCN1CCCC1CN(Cc1cc[nH]n1)CC1CCN(CCOC)CC1` (centres undefined) is 18.63%. Take `Cc1cnn(CCNCC(O)COc2ccc(Cl)cc2Cl)c1` (centres undefined): the INHIBITION is 23.94%. The figure for `Cc1nocc1C(=O)N1CCc2c(CN(C)C)nn(C)c2C1` is 51.81%. On to `C[C@H](O)CNc1cc(-c2ccccc2)ncn1`, for which the INHIBITION stood at 59.56%. For `CN(C)C(=O)c1cccc(CN2CCN(CCO)CC2)c1`, the INHIBITION was determined as 54.99%. Then `NC(=O)c1cccc(CN2CCc3c(ncn3C3CC3)C2)c1`, with 11.95%; and `Cc1csc(C(=O)N2CCC3(CC(N(C)c4ccncn4)C3)C2)c1` (centres undefined), with -18.68%. As to `CCOC(=O)CC(C)Nc1nc(C(C)(C)C)nc2c1cnn2C` (centres undefined), the INHIBITION is recorded as -70.6%.

With `CCN1C[C@H]2C3(CCN(C(C)=O)CC3)CC[C@@]2(C(=O)N(C)C)C1`, the INHIBITION is recorded as 17.47%.

As to `N#Cc1ccc(N2CCC3(CCC(=O)N3CCN3CCCC3)CC2)nc1`, the INHIBITION amounted to 52.96%. The figure for `Cc1nnc(SCC(=O)c2cc3c(cc2Cl)NC(=O)C3)s1` is -21.29%; for `CN(C(=O)c1ccc(C#N)cc1)c1nnc(C2CCOC2)s1` (centres undefined) it is -7.22%; for `CC(C)c1nn(CC(=O)N2CCCC2)c(=O)c2c1cnn2C(C)(C)C` it is -10.09%. The figure for `O=C(NC1CC1)N1CCn2c(Cn3cccn3)cnc2C1` is 53.08%; for `Cc1cc2nc(-c3cn(C4CCNCC4)nn3)[nH]c2cc1C` it is 28.14%. With `O=c1[nH]c(NCCO)nc2c1C1(CCCCC1)Cc1ccccc1-2`, the INHIBITION is 53.55%.

Consider `CN(C)C(C(=O)N1CCN(CCn2cccc2)CC1)c1ccc(F)cc1` (centres undefined), for which the INHIBITION came to 31.51%.

In the case of `COCC(NC(=O)c1ccoc1C)c1cccc(C(F)(F)F)c1` (centres undefined), the INHIBITION was determined as 74.22%. `COc1ccc(NS(=O)(=O)C=c2[nH]c(=O)n3cccc3c2=O)cc1Cl`: the INHIBITION was determined as 1.52%. Then `O=C1CC[C@H]2[C@H](CCN2C(=O)N2CCCC2)N1Cc1ccncc1`, with -61.95%; and `CC(=O)N(C)CC(=O)NCC1(c2c(F)cccc2F)CCCC1`, with -41.54%.

With `c1csc(C(CNCc2cccc3c2OCO3)N2CCOCC2)c1` (centres undefined), the INHIBITION came out at 42.62%. The figure for `CS(=O)(=O)Cc1nc(CN2CCCc3sccc3C2)cs1` is 38.67%. Then `Fc1ccc(CN2CCCC(c3nccnc3-n3ccnc3)C2)cc1` (centres undefined), with 50.74%.

With `CN(C)c1cc(C(=O)N2CCCN(Cc3cscn3)CC2)ccn1`, the INHIBITION worked out at 51.21%. The figure for `Cc1nc(NCc2noc(C3CCCO3)n2)c2sccc2n1` (centres undefined) is 61.69%; for `O=C(NCC1CC1)c1ccc(NC(=O)c2ccco2)cc1` it is 24.44%; for `CC1CCN(C(=O)[C@@H]2CC[C@@H]3[C@@H](CCN3c3ncc(F)cn3)O2)CC1` it is 3.63%. Then `CCc1nnc2n1CCN(C(=O)Cc1csc(-c3ccco3)n1)C2`, with -5.2%; and `COc1ccccc1CNC(C)c1ccc(-n2ccnc2)cc1` (centres undefined), with 18.85%. Turning to `Cc1nc(-c2ccc(S(=O)(=O)N3CCC4(CC3)OCCO4)cc2)co1`, the INHIBITION is recorded as 13.93%. The figure for `CC(C)N(C)CCC(=O)N1CCCC(c2ccc(C(=O)O)cc2)C1` (centres undefined) is -1.98%; for `O=C(Nc1ccc2c(c1)OCO2)N1CCN(CCc2ccccc2)CC1` it is 20.76%; for `CCOC(=O)N1CCC(NC(C)Cc2cc(C)n[nH]2)CC1` (centres undefined) it is -0.88%. Then `O=C(O)c1ccc2ccc(N3CCN(CC4CC4)CC3)n2c1`, with 57.95%; and `COCc1cc(N(C)CCC(O)c2ccccc2)n2nccc2n1` (centres undefined), with 45.87%. The figure for `CC[C@@H]1N(Cc2ccc(OC)cc2)CCC[C@]12CCC(=O)N2CCOC` is 25.75%; for `CCc1nnc(CNC(=O)CCN2CCN(c3cccc(C)c3)CC2)s1` it is -27.19%. Regarding `Cc1cc(-c2ccc(C(C)N3CCOCC3)cc2)cnc1N` (centres undefined), the INHIBITION is on record as -38.09%.
